Sampled rows, rich in hits. Any-hit rate of the full collection: about 2.9%.
TRPML1 blocker: inhibitors of human TRPML1 channel; Q9GZU1; TRPML1-inducible cells, Ca2+ dye fluorescence, FDSS; stronger effect = lower value; inhibition of EC80 agonist-evoked calcium signal; activity change, negative = inhibition, % (test concentration not listed); hit rate 0.02% among 390,000; AID 624415; in the data active = activity change below about -50%; inconclusive = between about -30% and that limit;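 also: stimulus is agonist 54-4 at its EC80 concentration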
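Tet-induced TRPML1-DL cells loaded with Ca8 no-wash calcium dye were read kinetically on FDSS. Compound addition was followed by EC80 agonist 54-4 (4 uM final); inhibition was read over 110 s.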
D3 antag: blocks the human D3 dopamine receptor | D3R cells, DiscoveRx beta-arrestin luminescence, antagonist mode; stronger effect = lower value | max response, negative = inhibition, % | hit rate 2.5% among 360,000; in the data active = max response below about -50%; inconclusive = no clear call, values can overlap the other calls
Target sequence (P35462 whole entry, looked up): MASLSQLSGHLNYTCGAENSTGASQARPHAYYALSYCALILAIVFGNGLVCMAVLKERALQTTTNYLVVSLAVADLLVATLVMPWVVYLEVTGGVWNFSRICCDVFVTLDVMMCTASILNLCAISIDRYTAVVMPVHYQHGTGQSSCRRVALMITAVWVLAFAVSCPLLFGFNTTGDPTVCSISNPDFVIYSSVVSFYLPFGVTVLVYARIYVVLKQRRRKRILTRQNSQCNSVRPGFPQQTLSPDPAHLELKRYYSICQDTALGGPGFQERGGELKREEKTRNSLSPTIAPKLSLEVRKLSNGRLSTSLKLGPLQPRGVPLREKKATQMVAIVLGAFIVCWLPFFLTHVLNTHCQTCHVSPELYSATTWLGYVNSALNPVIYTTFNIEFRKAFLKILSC
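Cells expressing the human receptor were seeded at 1500 cells/well, incubated overnight at 37 degrees C in 5% CO2, then exposed to library compounds with dopamine controls for 90 minutes at 37 degrees C before luminescent detection.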
DRD3 agonist: activates the human D3 dopamine receptor | AID 652048 | max activation, % | D3R DiscoveRx beta-arrestin cells, luminescence, 90 min | hit rate 0.58% among 410,000; in the data active = max activation above about 30%
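Cells at 1500/well, incubated overnight, then treated with pinned compounds (dopamine as control) for 90 min at 37 degrees C. DiscoveRx reagent added for 30 - 60 minutes at room temperature; luminescence read.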
TRPML1 agonist: human mucolipin-1 channel agonism. TRPML1-expressing cells, Ca2+ dye fluorescence, FDSS. activation, % (concentration not given with the values). hit rate 0.12% among 410,000; in the data active = activation above about 50%; inconclusive = mostly about 30% to 49%
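Agonist activity was taken from a 110 s kinetic Ca2+ dye read on the FDSS after pinning compounds onto TRPML1-DL cells. The cells were seeded at 1,500/well with Tet inducer, incubated about 16 h, then dye-loaded at room temperature.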
Large screens that a line does not name were inactive; ! = not active in a repeat.

CC[N+]1(CC)CCC(=C(c2ccccc2)c2ccccc2)C1C (stereo not given)	none (no result: TRPML1 blocker, D3 antag, TRPML1 agonist)
CCN(CC)C(=O)Cn1cc(S(=O)(=O)CC(=O)Nc2cc(C)on2)c2ccccc21	D3 antag -51
COc1cnc(-c2ccccn2)nc1Sc1ccccc1Cl	D3 antag -68
COc1ccc(C(=O)N(C)CC2CCN(CCc3cccc(C(F)(F)F)c3)CC2)cc1C	D3 antag -77
CCc1nc2ccc(C(=O)Nc3cc(-c4ccccc4)ccc3OC)cn2c1N(CCN(C)C)CC1CC1	D3 antag -69 (no result: TRPML1 blocker)
COCCc1nn2c(=O)cc(COC(=O)C(c3ccccc3)c3ccccc3)nc2s1	none (no result: D3 antag)
COc1ccc(CN=Cc2[nH]c3ccc(Br)c(Cl)c3c2O)cc1	D3 antag -74
O=C(NCc1ccccn1)c1c(O)c2cccc3c2n(c1=O)CC3	D3 antag -56.3
CCC(C)NCCCCOc1ccc(Cl)cc1C (stereo not given)	D3 antag -60
CC(C)c1ccc(C2c3c(-c4ccccc4O)n[nH]c3C(=O)N2CCc2ccccc2)cc1 (stereo not given)	none (no result: D3 antag)
COc1ccc(C(CNC(=O)c2oc3cc(C)c(C)cc3c2C)N2CCCCC2)cc1 (stereo not given)	D3 antag inconclusive
Cc1cc[n+](CC(=O)Nc2cc(C(F)(F)F)ccc2Cl)cc1	D3 antag -191.9
O=C(CCc1ccc(O)c(O)c1)NNC(=S)NCCc1ccccc1	DRD3 agonist 58.7
CCNC(=S)NS(=O)(=O)c1ccccc1	D3 antag -58
O=C(Cc1ccccc1)NC1CCN(Cc2ccccc2)CC1	D3 antag inconclusive
CCCCCC1Nc2cc(C(F)(F)F)c(S(N)(=O)=O)cc2S(=O)(=O)N1 (stereo not given)	none (no result: TRPML1 blocker, D3 antag, TRPML1 agonist)
CCC(C)Sc1cccc(-c2nc3ccc(C)cn3c2NC2CCCCC2)c1 (stereo not given)	DRD3 agonist 53!
O=c1c(-c2nc3ccccc3s2)cccn1Cc1ccc(Cl)cc1	DRD3 agonist 56
O=C(c1ccc(F)cc1)N1C2CCC1CC(O)(c1ccc(F)cc1)C2 (stereo not given)	D3 antag -54
CC(=O)N1N=C(c2ccccc2)CC1c1cccc([N+](=O)[O-])c1 (stereo not given)	D3 antag inconclusive
COCCC(=O)N1CCCC(C(=O)c2ccccc2SC)C1 (stereo not given)	D3 antag -59
COc1ccc(C(CNC(=O)c2cccc(S(=O)(=O)Nc3ccccc3OC)c2)N2CCCCC2)cc1 (stereo not given)	D3 antag -81
O=C(COc1ccc(F)cc1)NCCN1CCCC1	D3 antag -57.0
CCOC(=O)c1cnc2ccc(OCC)cc2c1N(C)Cc1ccccc1	DRD3 agonist 68.0
O=C(COc1ccc(Cl)cc1Cl)Nc1ccc(CN2CCOCC2)cc1	none
Cc1ccc2c(c1)C(=O)C(=O)N2c1ccc(Cl)cc1	TRPML1 blocker inconclusive, D3 antag -55
CCCCCCC(=O)O[C@H]1CC[C@H]2[C@@H]3CCc4cc(O)ccc4[C@H]3CC[C@]12C	none (no result: TRPML1 blocker, D3 antag, TRPML1 agonist)
Cc1cc(Cl)ccc1OCC(=O)NC(=S)Nc1ccccc1N1CCOCC1	none
O=C(NCCCCCCCN1CCCCCCC1)C(C1CCCCC1)C1CCCCC1	D3 antag -65
CCC(c1nnnn1C(C)(C)C)N1CCN(C/C=C/c2ccccc2)CC1 (stereo not given)	D3 antag -80
CC1=C/C(=C(/c2cc(C)c(O)c(Br)c2)c2ccccc2S(=O)(=O)O)C=C(Br)C1=O	D3 antag -60
COc1cc(N(C)C)c(OC)cc1C=O	none (no result: TRPML1 blocker, D3 antag, DRD3 agonist)
Nc1nc(Nc2ccccc2F)nc(N2CCCC2)c1[N+](=O)[O-]	none
N#CCCN1CCN(Cc2cc(-c3ccccc3)ccc2O)CC1	D3 antag -96
O=C(O)c1cccc(N/N=C/c2sc(N3CCOCC3)nc2-c2ccccc2)c1	none
O=C(Nc1cc(Br)c(O)c(Br)c1)c1cccc(NC(=O)c2ccco2)c1	none
CC1=NN(c2ccccc2)C(c2ccco2)C1 (stereo not given)	none
Cc1cc(NC(=O)C2CCN(S(=O)(=O)c3cccc4nsnc34)CC2)ccc1Br	none (no result: D3 antag)
O=C(NCCC(=O)N1CCCCCCC1)c1ccc(Br)cc1	none
CCOc1ccc(OCc2ccc(C(=O)N/N=C(\C)c3ccccn3)cc2)cc1	D3 antag -81
Cc1ccc(S(=O)(=O)c2nnn3c2nc(N2CCN(c4ccccc4F)CC2)c2ccccc23)cc1C	none (no result: D3 antag)
COc1cc(C(CCN2CCN(c3ccccc3)CC2)c2c(OC)cc(OC)c3c(C)cc(=O)oc23)cc(OC)c1OC (stereo not given)	D3 antag -120.5
COC(=O)CNC(=O)C1CCCN1C(=O)CNC(=O)OCc1ccccc1 (stereo not given)	none
O=C(NCc1ccccc1Cl)NCc1noc2ccccc12	none (no result: D3 antag)
CC(Oc1ccccc1)C(=O)NC1CCCCCCC1 (stereo not given)	none
O=C(NC1CCN(Cc2ccccc2)CC1)c1cncc(Br)c1	D3 antag -86
CN(CC(=O)Nc1cccc(S(=O)(=O)N(C)C)c1)Cc1ccccc1	none
Cc1ccc(NN2C(=O)C=CC2=O)cc1	none
CCCSc1nnc2c(n1)OC(c1sccc1C)Nc1ccccc1-2 (stereo not given)	none (no result: D3 antag)
CCOc1ccccc1OCCOc1ccccc1CC	none
CCOC(=O)C1=CN(Cc2cccc(Br)c2)S(=O)(=O)N(C)C1C (stereo not given)	none
O=C(N/N=C\c1cn(-c2ccccc2)nc1-c1ccccc1)c1ccc(Br)o1	none
Cc1ccc(CN2CCN(/N=C/c3ccc(C(=O)O)cc3)CC2)cc1	none
OC(CSc1ccccc1)CN1CCN(c2ccccc2)CC1 (stereo not given)	D3 antag inconclusive
O=C(Nc1cccc(N=Cc2cc(Br)cc(Br)c2O)c1)c1ccco1	D3 antag -61
Cc1cc(C)n(CC(=O)c2cccc([N+](=O)[O-])c2)n1	D3 antag -58
O=C(NC1CCN(CCc2c[nH]c3ccccc23)CC1)c1ccccc1	D3 antag -103
Clc1ccc2c(c1)C(N1CCNCC1)=Nc1ccccc1O2	D3 antag -117
Cc1cccc(CSc2ncc(Cl)c(C(=O)Nc3sc4c(c3C(N)=O)CCCC4)n2)c1	none (no result: D3 antag)
Cc1cc2c(C)nc(N/N=C/c3ccc(F)cc3)nc2o1	D3 antag -56
C/C(=N\NC(=O)c1cccc2ccccc12)c1ccccn1	D3 antag -93
COc1ccc(C(=O)N2CCc3cc4c(cc3C2C)OCCCO4)cc1 (stereo not given)	DRD3 agonist 44 (no result: TRPML1 blocker, TRPML1 agonist)
Cc1ccc(NC(=S)NNC(=S)Nc2cccc(C(F)(F)F)c2)cc1	none
COc1ccc(-c2nn(CC(=O)NCc3ccccc3)c3c2cnc2ccc(F)cc23)cc1	none (no result: D3 antag)

From PubChem
